In the library only some 7.3% were active in any assay of this set; here they are far more common.
Luc counter = counter-screen: inhibitors of Kinase-Glo firefly luciferase. Q27757. Potency, µM (titrated, usually from 38.3 µM), without a hit: at the highest dose activity change, negative = inhibition, actives largely listed as inhibitors. Kinase-Glo luciferase, ATP luminescence, 8 min. hit rate 0.28% among 200,000; note: % is set by controls: 0 for no effect and ±100 for the full control effect; nearly all actives have a fitted effect of over 60% in size
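Inhibition of Kinase-Glo luciferase light generation was assessed at 10 uM ATP in pH 7.2 imidazole buffer, with luminescence measured after eight minutes at ambient temperature.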
Rab9 promoter act = activators of Rab9 promoter; AID 485297; Huh7 Rab9 promoter-luciferase reporter, luminescence, 24 h; Potency, µM (doses to about 9.22 µM), for inactives: at the top dose activation, negative = inhibition, actives largely listed as activators; hit rate 2.8% among 320,000; note: % of control where 0% means no effect; nearly all actives have a fitted effect of over 60% in size
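Stable Rab9-luc Huh7, 1500 cells/well, 2 h settle; cmpd in DMSO, 24 h, 37 °C/5% CO2; luciferase reagent 10 min RT; luminescence.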
SMN2 splice up = enhancers of SMN2 splice variant expression; HEK293 SMN2-luciferase splicing reporter, luminescence, 30-36 h; Potency, µM (highest dose often 46.1 µM), inactives show top-dose activity change, positive = activation, usual class: activators; hit rate 2.8% among 210,000; note: % of control where 0% means no effect; nearly all actives have a fitted effect of over 55% in size
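HEK293 cells carry an SMN2 […]–luciferase reporter in which exon 7 inclusion puts luciferase in frame. Cells were plated 10-12 h before compound addition, then incubated 30-36 h at 37C. ONE-Glo luminescence was read; sodium butyrate at 4.5 mM final served as control.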
FLuc modulator = firefly luciferase modulation, counter-screen for miR-21 project; Potency, µM (titrated, usually from 57.5 µM), inactives show at the highest dose activity change, negative = inhibition, most hits filed as inhibitors; hit rate 6.9% among 360,000; purified FLuc, Km substrates, luminescence inhibition;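 note: plate controls were vehicle for no effect and reference inhibitor for full effect; nearly all actives have a fitted effect of over 55% in size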
Target sequence (P08659 whole entry, looked up): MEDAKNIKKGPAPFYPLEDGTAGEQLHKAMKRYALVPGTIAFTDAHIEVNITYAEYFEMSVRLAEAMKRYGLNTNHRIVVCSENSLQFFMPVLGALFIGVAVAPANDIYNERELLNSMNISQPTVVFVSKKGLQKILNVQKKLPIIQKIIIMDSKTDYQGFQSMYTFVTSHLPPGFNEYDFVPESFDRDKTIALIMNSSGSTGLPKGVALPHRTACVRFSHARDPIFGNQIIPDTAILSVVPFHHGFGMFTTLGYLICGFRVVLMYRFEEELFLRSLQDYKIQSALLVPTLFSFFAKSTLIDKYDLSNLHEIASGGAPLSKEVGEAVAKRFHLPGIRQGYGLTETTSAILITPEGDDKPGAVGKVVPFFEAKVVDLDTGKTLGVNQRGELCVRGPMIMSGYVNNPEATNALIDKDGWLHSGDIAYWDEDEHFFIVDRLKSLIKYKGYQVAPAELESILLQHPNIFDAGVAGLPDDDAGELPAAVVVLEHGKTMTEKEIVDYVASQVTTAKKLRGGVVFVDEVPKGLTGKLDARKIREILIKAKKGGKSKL
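Purified P. pyralis luciferase (10nM final) with 10uM D-luciferin and 10uM ATP (Km levels) in 50mM Tris acetate pH 7.5, 10mM Mg acetate, 0.01% Tween-20, 0.05% BSA; qHTS 6-point titration, ~60 µM downward; luminescence read.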
ELG1 genotoxic = inducers of genotoxicity in HEK293T ELG1-luciferase cells | HEK293T ELG1-luciferase reporter, luminescence, 16 h | Potency, µM (series often up to 46 µM), for the others: at the highest dose activity change, positive = activation, usual class: activators | AID 504466 | hit rate 1.3% among 330,000; note: % of control where 0% means no effect; nearly all actives have a fitted effect of over 60% in size
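Quantitative HTS format in 1536-well plates. HEK293T ELG1-luciferase reporter cells receive test compound and are incubated 16 hr at 37 °C, 5% CO2; ONE-Glo added, 30 min room temperature, then luminescence read.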
NPC1 prom act = activates the NPC1 promoter | Huh7 NPC1 promoter luciferase reporter, 24 h | Potency, µM (highest dose often 9.22 µM), without a hit: at the highest dose activation, actives largely listed as activators | hit rate 2.4% among 320,000; note: % of control where 0% means no effect; nearly all actives have a fitted effect of over 60% in size
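Cells: Huh7 expressing luciferase under the NPC1 promoter, 1500/well. Seeded 2 h, compound added, incubated 24 h at 37 °C. Luciferase reagent, 10 min ambient, then luminescence.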
The depositor's hits bear a star; ? = inconclusive; nt = not tested or not shown; [ ] = another dose, or the depositor's remark. Calls come from the whole dose curve; as a rule, active = well fitted curve in the direction sought with a large enough effect; inconclusive = small, poorly fitted or top-dose-only effect, or another doubt; inactive = no such curve, though single readings can be large; an effect the other way counts as inactive or inconclusive. Potency is the fitted concentration of half-maximal effect.

SMILES	Luc counter	Rab9 promoter act	SMN2 splice up	FLuc modulator	ELG1 genotoxic	NPC1 prom act
Cc1[nH]c2ccccc2c1C1(O)C(=O)N(Cc2ccccc2)c2ccc(Cl)cc21 (stereo not drawn)	nt	nt	?	1.4%	nt	nt
COc1ccc2occ(C(=O)c3ccc(N)cc3)c2c1	nt	0.631µM*	nt	6.01µM*	?	1.41µM*
CCOC(=O)c1ccc(OCc2nc(-c3cccs3)no2)cc1	-1.3%	9.2%	12.2%	-1.0%[2.3 µM]	-4.6%	12.2%
O=C(Cn1ncc2c(=O)oc3ccccc3c21)N1CCN(c2ccc(Cl)cc2)CC1	nt	nt	3.5%	0.6%	nt	nt
COc1ccc(-n2cnc3cc(N)ccc32)cc1	-2.1%	19.8%	14.1µM*	?	?	25.8%
Cc1ccc(C(=O)O/N=C2\CCCc3ccccc32)cc1	-23.6%	-0.3%	-1.1%	0.169µM*	0.1%	15.0%
O=C(CN1CCN(CC(=O)Nc2ccccc2Cl)CC1)Nc1ccc2c(c1)OCCO2	1.0%	-0.9%	-7.0%	-1.5%	-7.4%	-4.8%
Cc1ccccc1C(=O)NC1CCCCCCC1	nt	2.51µM*	nt	12µM*	16.4µM*	2.82µM*
O=C(Nc1ccc(F)cc1F)c1cccc(C(=O)Nc2ccc(F)cc2F)n1	nt	-7.8%	nt	-1.2%	18.3µM*	-5.6%
COc1ccc(OC)c(NC(=O)c2csc(Cl)c2OC)c1	nt	-2.1%	nt	15.1µM*	2.8%	1.9%
S=C(Nc1ccccc1)c1nc2ccccc2s1	-8.2%	2.51µM*	11.2µM*	?	?	?
NC(=O)N/N=C/c1sc(=O)n(-c2ccccc2)c1Cl	nt	0.0%	nt	?	7.1%	10.7%
CC(=O)c1ccc(OCc2cc(C(=O)N3CCC[C@H]3CO)no2)cc1	nt	10.0%	nt	-3.3%	3.3%	-5.1%
CSc1ccc(/C=N/n2c(C)cc(C)cc2=O)cc1	-9.3%	2.82µM*	?	15.1µM*	10.3µM*	?
Cc1nc(N)sc1-c1csc(Nc2ccccn2)n1	-7.1%	1.58µM*	8.91µM*	6.75µM*	?	2.24µM*
Nc1c(S(=O)(=O)O)cc(Nc2cccc(S(N)(=O)=O)c2)c2c1C(=O)c1ccccc1C2=O	-7.2%[7.66 µM]	nt	-5.4%[9.22 µM]	nt	nt	nt
CCc1nnc2c(N3CCN(c4cccc(C(F)(F)F)c4)CC3)nc3ccccc3n12	nt	nt	nt	-3.3%	nt	nt
COc1ccc(NC(=O)c2cccnc2)c([N+](=O)[O-])c1	0.4%	-27.3%	10.3%	-6.4%	-0.2%	-34.6%
Cc1cc(-c2ccc(N=Nc3cc(S(=O)(=O)O)c4ccccc4c3N)c(C)c2)ccc1N=Nc1cc(S(=O)(=O)O)c2ccccc2c1N	nt	nt	-2.0%	nt	nt	nt
COc1cccc2c(Cl)c(CCCl)c(C)nc12	1.1%	11.1%	-3.1%	21.3µM*	-7.7%	0.4%
CCCCC(=O)Nc1cccc(NC(=O)CC)c1	0.0%	3.3%	5.4%	0.5%[2.3 µM]	2.4%	1.2%
COc1ccc(OC)c(C2c3c(-c4ccc(Br)cc4)n[nH]c3C(=O)N2c2ccc(Cl)cc2)c1 (stereo not drawn)	nt	nt	-16.0%	1.1%	nt	nt
C=CCn1c(C)cc(C(=O)COC(=O)COc2ccccc2C#N)c1C	nt	8.7%	nt	1.69µM*	8.3%	-2.0%
COc1cccc(/C=N/N2C(=O)NC3(CCCCC3)C2=O)c1O	-4.9%	-3.2%	-10.1%	13.5µM*	2.1%	0.1%
Cc1c(Cl)cccc1NC(=O)Cn1cnc2nc3c(cc2c1=O)CCCC3	nt	nt	nt	1.4%	nt	nt
SMILES	Luc counter	Rab9 promoter act	SMN2 splice up	FLuc modulator	ELG1 genotoxic	NPC1 prom act
O=C(COC(=O)c1ccc(O)cc1)Nc1cc(C(F)(F)F)ccc1Cl	-3.9%	-1.6%	12.0%	1.3%	-4.3%	-3.8%
COc1ccc2c(c1)c1c(c(=O)n(-c3ccc(C)cc3)c(=O)n1CC(=O)N1CCCC1)n2C	nt	nt	nt	4.7%	nt	nt
C/C(=N\O)c1ccc2[nH]ccc2c1	-2.3%	?	22.3%	?	15.1%	-3.9%
S=C(c1ccc(OCc2ccccc2)cc1)N1CCCC1	nt	?	nt	19µM*	?	?
Cc1ccc2c(CC(=O)NCc3ccccc3)coc2c1C	nt	nt	-7.9%	0.3%	nt	nt
COc1cc(/C=N/N=C(\N)c2nonc2N)cc(OC)c1O	nt	1.3%	nt	9.53µM*	?	-0.8%
Cc1ccc(S(=O)(=O)c2cn(CC(=O)Nc3ccc4c(c3)OCO4)c3ccc(F)cc3c2=O)cc1	nt	nt	2.3%	3.5%	nt	nt
COC(=O)C1=C(C(=O)OC)[C@@H]2N(Cc3ccccc3)c3ccccc3[C@@]23C[C@@H](C(=O)OC)N(S(=O)(=O)c2ccc(C#N)cc2)C3=N1	-9.3%[7.66 µM]	nt	1.1%[9.22 µM]	nt	nt	nt
Nc1nc2ccccc2n1C(=O)c1ccco1	?	2.51µM*	12.6µM*	10.7µM*	?	?
CN1CCN(C(=O)c2ccccc2NC(=O)c2sc3ccccc3c2Cl)CC1	nt	13.3%	nt	?	2.0%	0.8%
O=c1c2c(nc3cc(-c4ccc(Br)cc4)[nH]n13)CCCC2	-7.9%	-1.8%	nt	7.3%	-2.7%	-3.3%
Cc1ccc(CCNC(=O)c2ccc(Cn3c(=O)c4cccn4c4cccnc43)cc2)cc1	nt	nt	nt	1.7%	nt	nt
Cc1cc([N+](=O)[O-])cc(/C=N/n2c(C)nc3ccccc3c2=O)c1O	nt	-0.5%	nt	2.9%	0.6%	0.8%
Cc1ccc(-c2nn(CCC(=O)O)cc2/C=C\C(=O)c2ccc(Br)cc2)cc1	-1.5%	-2.5%	-39.5%	-14.6%	-4.0%	-14.9%
CC(=O)c1ccc(OCc2cc(C(=O)N(C)Cc3ccccn3)no2)cc1	nt	?	nt	15.1µM*	?	?
O=C(Nc1ccc(-c2nc3ccccc3o2)c(O)c1)c1cc(Cl)ccc1Cl	nt	nt	4.8%	?	nt	nt
CC(=O)Nc1ccc2oc(-c3ccccc3)nc2c1	-4.9%	2.51µM*	10µM*	7.57µM*	?	1.26µM*
COc1ccc(CNC(=O)CSc2ncc(S(=O)(=O)c3ccc(Br)cc3)c(=O)[nH]2)cc1	nt	nt	-0.9%	?	nt	nt
Cc1sc2ncnc(NCc3cccs3)c2c1C	-3.1%	-30.9%	-34.3%	2.2%	3.6%	-17.3%
Cc1ccc2nc(-c3ccncc3)c(Nc3ccc(C(C)C)cc3)n2c1	nt	nt	-4.1%	3.3%	nt	nt
CCn1c(/N=C/c2c[nH]c3ccccc23)nc2ccccc21	nt	-3.3%	nt	0.536µM*	0.2%	0.0%
Nc1cc(-c2nc3ncccc3o2)ccc1Cl	-15.8%	3.98µM*	10µM*	19µM*	?	?
Cc1cc(N/N=C/c2c[nH]c3ccccc23)c2ccccc2n1	3.4%	2.5%	-6.8%	-7.3%	0.9%	8.4%
Cc1ccc(C(=O)Nc2cc3ccccc3oc2=O)cc1	8.91µM*	?	nt	0.0757µM*	?	0.708µM*
COc1cccc(C=Nc2ccc(N3CCOCC3)cc2)c1O	nt	15.3%	nt	12µM*	-3.0%	3.7%
Cc1ccc(-c2nc3sc(CCNC(=O)c4ccco4)c(C)n3n2)cc1	nt	nt	nt	13.5µM*	nt	nt
O=c1oc2ccc3ccccc3c2cc1-c1nnc(Nc2ccccc2F)s1	nt	nt	0.9%	-1.5%	nt	nt
